Assay results reported in PubChem BioAssay (NCATS).
Results filed as inconclusive are left out.

Assay: qHTS for identification of novel therapeutic agents for treatment of microphthalmiaassociated transcription factor (MiT) renal cell carcinoma (RCC) (AID 1963991)
Settings: TFE3-RCC UOK109 viability, CellTiter-Glo, 48 h; measured here: UOK109 Z-AUC; stronger effect = lower value
How it was run: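 Curves over 11 concentrations were fitted to CellTiter-Glo luminescence, scaled between empty wells (0%) and DMSO (100%) viability. Cells were UOK109, UOK124 and UOK145 TFE3-fusion RCC lines at 500/well, exposed 48 hours at 37 C.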
Compound `CC(C)Oc1ccc2c(=O)c(-c3ccccc3)coc2c1` has a z-score of 0.973.
In the case of `C[C@@H](c1ncncc1F)[C@](O)(Cn1cncn1)c1ccc(F)cc1F`, the z-score is reported as 0.104.
For `O=C1c2c(O)cc(O)cc2OC(c2ccc(O)c(O)c2)C1O` (configuration not stated), the z-score was -0.477.
For `C[C@@H](N)C1CCC(C(=O)Nc2ccncc2)CC1` (some centres not stated), the z-score was 1.67.

Same assay, conditions: TFE3-RCC viability, CellTiter-Glo, 48 h; measured here: UOK124 Z-AUC; stronger effect = lower value
For `CC(C)Oc1ccc2c(=O)c(-c3ccccc3)coc2c1`, the z-score was 0.495.
Work on `C[C@@H](c1ncncc1F)[C@](O)(Cn1cncn1)c1ccc(F)cc1F` yielded a z-score of 0.588.
Work on `O=C1c2c(O)cc(O)cc2OC(c2ccc(O)c(O)c2)C1O` (configuration not stated) yielded a z-score of 0.528.
For `C[C@@H](N)C1CCC(C(=O)Nc2ccncc2)CC1` (some centres not stated), the z-score was 0.534.

Same assay, conditions: TFE3-RCC viability, CellTiter-Glo, 48 h; measured here: UOK145 Z-AUC; stronger effect = lower value
`CC(C)Oc1ccc2c(=O)c(-c3ccccc3)coc2c1` gave a z-score of -0.312.
`C[C@@H](c1ncncc1F)[C@](O)(Cn1cncn1)c1ccc(F)cc1F` showed a z-score of 0.181.
Work on `O=C1c2c(O)cc(O)cc2OC(c2ccc(O)c(O)c2)C1O` (configuration not stated) yielded a z-score of 0.535.
`C[C@@H](N)C1CCC(C(=O)Nc2ccncc2)CC1` (some centres not stated) showed a z-score of 0.866.
